Test results: PubChem BioAssay AID1159580 (chemical genetic matrix, 2015)
Where “and” joins values, the source holds several entries; their conditions need not be identical. Identical values can stand only once. Hit rate of the full screen: of about 5,500 compounds, about 2,000 (36%) were called active. Roughly 18% stayed inconclusive and do not appear here. Cut-off read from the data, not from the text of the source: active = normalized growth mostly below about 0.91 (no sharp cut-off); inconclusive = no clear call, values can overlap the other calls; inactive = mostly above about 0.92. Some of the results follow.

Assay: chemical genetic growth profiling, strain panel (AID 1159580);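 note: tested at 20 µM; growth read once vehicle control cultures reached saturation at 30 °C; 1 = growth at the plate median or of vehicle wells; lower values mean less growth of the strain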
Conditions: S. cerevisiae deletion strains, growth OD

Measured: normalized growth

NCCCCC(=O)O
inactive: locus YAL013W, strain DEP1, hits give low values 1.03 | locus YAL021C, strain ccr4, hits give low values 1.01 | locus YAL026C, strain drs2, hits give low values 1.02 | locus YAL030W, strain snc1, hits give low values 1.01 | locus YAL040C, strain CLN3, hits give low values 1.01 | locus YBL061C, strain skt5, hits give low values 1.02 | locus YBR009C, strain hhf1, hits give low values 1.02 | locus YBR021W, strain FUR4, hits give low values 0.976 | locus YBR023C, strain chs3, hits give low values 1.02 | locus YBR171W, strain sec66, hits give low values 1.02 | locus YBR229C, strain ROT2, hits give low values 1.02 | locus YBR231C, strain swc5, hits give low values 1.02 | locus YBR279W, strain paf1, hits give low values 1.01 | locus YCL011C, strain gbp2, hits give low values 1.02 | locus YCL016C, strain dcc1, hits give low values 1.01 | locus YCL029C, strain bik1, hits give low values 0.998 | locus YCL061C, strain MRC1 (second series), hits give low values 1 | locus YCL069W, strain vba3, hits give low values 1.01 | locus YCR088W, strain abp1, hits give low values 1.02 | locus YDL005C, strain med2, hits give low values 1.02 | locus YDL035C, strain GPR1, hits give low values 1.02 | locus YDL040C, strain nat1, hits give low values 1.02 | locus YDL074C, strain BRE1, hits give low values 1.04 | locus YDL101C, strain DUN1, hits give low values 1.03 | locus YDL134C, strain PPH21, hits give low values 1.02 | locus YDL185W, strain tfp1, hits give low values 0.995 | locus YDL192W, strain arf1, hits give low values 0.992 | locus YDR001C, strain nth1, hits give low values 1.01 | locus YDR069C, strain doa4, hits give low values 1.02 | locus YDR101C, strain arx1, hits give low values 0.985 | locus YDR137W, strain rgp1, hits give low values 1.02 | locus YDR150W, strain NUM1, hits give low values 1.03 | locus YDR159W, strain sac3, hits give low values 1.03 | locus YDR162C, strain NBP2, hits give low values 1.04 | locus YDR195W, strain ref2 1.01 | locus YDR297W, strain sur2, hits give low values 1.02 | locus YDR318W, strain mcm21, hits give low values 0.992 | locus YDR334W, strain swr1, hits give low values 1.01 | locus YDR335W, strain msn5, hits give low values 1.01 | locus YDR388W, hits give low values 0.986 | locus YDR392W, strain spt3, hits give low values 1.01 | locus YDR502C, strain sam2, hits give low values 1 | locus YEL003W, strain gim4, hits give low values 1.01 | locus YEL037C, strain rad23, hits give low values 1 | locus YEL061C, strain CIN8 (second series), hits give low values 1.01 | locus YEL061C, strain CIN8, hits give low values 1.01 | locus YER002W, strain NOP16, hits give low values 1 | locus YER015W, strain faa2, hits give low values 1.02 | locus YER016W, strain bim1, hits give low values 1.02 | locus YER110C, hits give low values 0.977 | locus YER111C, strain swi4, hits give low values 1.03 | locus YER155C, strain BEM2 (second series), hits give low values 1.04 | locus YER155C, strain BEM2, hits give low values 1.03 | locus YER167W, strain BCK2, hits give low values 1.03 | locus YFR010W, strain ubp6, hits give low values 1.01 | locus YGL078C, strain dbp3, hits give low values 0.989 | locus YGL086W, strain mad1, hits give low values 0.993 | locus YGL167C, strain pmr1, hits give low values 1.03 | locus YGL173C, strain kem1, hits give low values 1.02 | locus YGL227W, strain vid30, hits give low values 1.02 | locus YGL240W, strain doc1, hits give low values 1.03 | locus YGL248W, strain PDE1, hits give low values 1.03 | locus YGL253W, strain hxk2, hits give low values 1.01 | locus YGR078C, strain PAC10, hits give low values 1.03 | locus YGR135W, strain pre9, hits give low values 0.985 | locus YGR229C, strain SMI1, hits give low values 1.02 and 1.01 | locus YGR252W, strain gcn5, hits give low values 0.917 | locus YHR013C, strain ard1, hits give low values 1.04 | locus YHR027C, strain rpn1, hits give low values 1.01 | locus YHR030C, strain SLT2, hits give low values 1.02 and 0.975 | locus YHR079C, strain IRE1 (second series), hits give low values 0.992 | locus YHR079C, strain IRE1, hits give low values 0.961 | locus YHR094C, strain hxt1, hits give low values 1 | locus YHR129C, strain ARP1, hits give low values 1.02 | locus YHR142W, strain chs7, hits give low values 1.03 | locus YHR200W, strain rpn10, hits give low values 1.01 | locus YIL066C, strain RNR3, hits give low values 1.02 | locus YIL073C, strain SPO22, hits give low values 1.02 | locus YIL125W, strain kgd1, hits give low values 0.994 | locus YIR030C, strain dcg1, hits give low values 0.998 | locus YJL092W, strain hpr5, hits give low values 1.02 | locus YJL095W, strain BCK1 (second series), hits give low values 1.03 | locus YJL095W, strain BCK1, hits give low values 1.02 and 0.979 | locus YJL115W, strain asf1, hits give low values 1.02 | locus YJL129C, strain trk1, hits give low values 1.03 | locus YJL134W, strain LCB3, hits give low values 1.02 | locus YJL154C, strain vps35, hits give low values 1.02 | locus YJL164C, strain tpk1, hits give low values 1.02 | locus YJL166W, strain qcr8, hits give low values 1.02 | locus YJL168C, strain set2, hits give low values 0.991 | locus YJL187C, strain SWE1 (second series), hits give low values 1.02 | locus YJR043C, strain POL32, hits give low values 1.03 | locus YJR066W, strain TOR1, hits give low values 0.902 | locus YJR075W, strain HOC1, hits give low values 1.03
